Results on 54 compounds are retold here after the supplement of paper PMC11537057.

Molecules are shown by their SMILES. Where a name gives a salt, the structure may show the parent alone. About 15 (0.9%) of roughly 1,700 compounds showed activity. For the sample, actives were picked, then their nearest neighbours and some compounds at random. Unmarked numbers belong to inactive results.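 Rule for the calls: active = infection cut by 80% or more with cell growth above 90% in both runs; inactive = the rest.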

The assay concerns HSV-1 strain 17 YFP-ICP4 in A549. The assay can be described thus: HSV-1 infection relative to DMSO (ICP4-YFP per H2B-RFP signal); higher = more viral infection (less antiviral activity), active = hit call of the paper. To be noted: 10 µM; 48 h; MOI: 0.1. As for the experimental part: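 Selleck FDA-approved library (L1300) screened in duplicate at 10 µM on A549 H2B-mRuby cells in 384-well plates, infected with HSV-1 strain 17 YFP-ICP4 at MOI 0.1 one hour before drug addition. Imaged after 2 days at 37°C. Cell growth (H2B-RFP) and infection (ICP4-YFP) are expressed as % of DMSO-treated wells. Hits: growth >90% and infection <20% of DMSO.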
For `CC1=NN(c2ccc(C)c(C)c2)C(=O)/C1=N\Nc1cccc(-c2cccc(C(=O)O)c2)c1O` [Eltrombopag], the HSV-1 infection is 82.4%. Under `CC1=NN(c2ccc(C)c(C)c2)C(=O)/C1=N\Nc1cccc(-c2cccc(C(=O)O)c2)c1O` [Eltrombopag Olamine] stands 99%; under `CS(=O)(=O)n1cc2c(n1)CN([C@H]1CO[C@H](c3cc(F)ccc3F)[C@@H](N)C1)C2` [Omarigliptin (MK-3102)], 106%; under `CCCCCCCCCCCCCCCCOc1nc2ccc(C)cc2c(=O)o1` [Cetilistat], 103%. For the compound `CCOc1cc2ncc(C#N)c(Nc3ccc(OCc4ccccn4)c(Cl)c3)c2cc1NC(=O)/C=C/CN(C)C` [Neratinib (HKI-272)], the HSV-1 infection is 73.4%. Regarding `CC(=O)N1C[C@H](O)C[C@H]1C(=O)O` [Oxaceprol], the HSV-1 infection was 97.8%. With `COC[C@H]1C[C@@H](c2nc(-c3ccc4c(c3)COc3cc5c(ccc6nc([C@@H]7CC[C@H](C)N7C(=O)[C@@H](NC(=O)OC)C(C)C)[nH]c65)cc3-4)c[nH]2)N(C(=O)[C@H](NC(=O)OC)c2ccccc2)C1` [Velpatasvir] the figure was 102%; with `CCC/N=C1\S/C(=C\c2ccc(OC[C@H](O)CO)c(Cl)c2)C(=O)N1c1ccccc1C` [Ponesimod], 57.6%; with `CCOc1ccc(Cc2cc([C@]34OC[C@](CO)(O3)[C@@H](O)[C@H](O)[C@H]4O)ccc2Cl)cc1` [Ertugliflozin], 114%. Under `C=C1CC[C@H](O)C/C1=C/C=C1\CCC[C@]2(C)[C@@H]([C@H](C)CCCC(C)(C)O)CC[C@@H]12` [Calcifediol] stands 89.7%. With `CCOC(=O)N[C@@H]1CC[C@@H]2[C@@H](C1)C[C@H]1C(=O)O[C@H](C)[C@H]1[C@H]2/C=C/c1ccc(-c2cccc(F)c2)cn1` [Vorapaxar] the figure was 113%; with `CN[C@@H]1[C@@H](O)[C@@H](O[C@@H]2[C@@H](O)[C@H](O[C@H]3O[C@H](CN)[C@@H](O)[C@H](O)[C@H]3O)[C@@H](N)C[C@H]2NC(=O)[C@@H](O)CN)OC[C@]1(C)O` [Isepamicin Sulphate], 124%. For the compound `CO/N=C(\C(=O)N[C@@H]1C(=O)N2C(C(=O)[O-])=C(C[n+]3cccc4c3CCC4)CS[C@H]12)c1csc(N)n1` [Cefpirome sulfate], the HSV-1 infection is 108%. Under `CC(C)(CO)C(O)C(=O)NCCCO` (racemic) [DL-Panthenol] stands 94%; under `CNC[C@H](O)[C@@H](O)[C@H](O)[C@H](O)CO.CNC[C@H](O)[C@@H](O)[C@H](O)[C@H](O)CO.O=C([O-])CN(CCN(CC(=O)[O-])CC(=O)O)CCN(CC(=O)[O-])CC(=O)O.[Gd+3]` [Gadopentetate Dimeglumine], 77.6%. As for `COc1ccccc1OCCN` [Carvedilol EP IMpurity E], the HSV-1 infection was 82.6%. On to `CC(C)[C@H]1C(=O)N[C@@H](CCCN=C(N)N)C(=O)NCC(=O)N[C@@H](CC(=O)O)C(=O)N[C@H](Cc2ccccc2)C(=O)N1C`, for which the HSV-1 infection was 86.4%.

Consider `CNC(=O)c1ccc2cc([C@@]3(O)CCn4cncc43)ccc2c1` [TAK-700 (Orteronel)], for which the HSV-1 infection was 58.5%.

Consider `Cc1cccc(C)c1N(CC(=O)Nc1ccc(-c2ncon2)cc1)C(=O)C1CCS(=O)(=O)CC1` [Amenamevir], for which the HSV-1 infection was 2.63% (active). Under `[OH][Al]([OH])[OH]` [Aluminium hydroxide] stands 113%. Under `COc1ccc([C@]2(C#N)CC[C@@H](C(=O)O)CC2)cc1OC1CCCC1` [Cilomilast] stands 94%. Regarding `COc1cc(O)c(C(=O)Nc2nc(C(=O)NCCN(C(C)C)C(C)C)cs2)cc1OC` [Acotiamide], the HSV-1 infection is 116%. Under `COc1cc(O)c(C(=O)Nc2nc(C(=O)NCCN(C(C)C)C(C)C)cs2)cc1OC` [Acotiamide hydrochloride] stands 75.1%; under `Cc1c(-c2ccc(O)cc2)n(Cc2ccc(OCCN3CCCCCC3)cc2)c2ccc(O)cc12` [Bazedoxifene Acetate], 31.7%; under `Cc1c(-c2ccc(O)cc2)n(Cc2ccc(OCCN3CCCCCC3)cc2)c2ccc(O)cc12` [Bazedoxifene HCl], 26.6%.

With `CCCSc1nc(N[C@@H]2C[C@H]2c2ccc(F)c(F)c2)c2nnn([C@@H]3C[C@H](OCCO)[C@@H](O)[C@H]3O)c2n1` [Ticagrelor], the HSV-1 infection was 87.1%. Under `C[C@@H]1CCO[C@H]2Cn3cc(C(=O)NCc4ccc(F)cc4F)c(=O)c(O)c3C(=O)N12` stands 122%; under `Cc1cc(N2CCN([C@@H]3CN[C@H](C(=O)N4CCSC4)C3)CC2)n(-c2ccccc2)n1` [Teneligliptin hydrobromide], 113%; under `CCCCCCCCCCCCCCCCCC(=O)O` [Stearic acid], 86.7%.

In the case of `O=C([O-])[C@H](O)[C@@H](O)[C@H](O)[C@H](O)CO.O=C([O-])[C@H](O)[C@@H](O)[C@H](O)[C@H](O)CO.[Ca+2]` [Calcium gluconate], the HSV-1 infection was 83.3%. Consider `Nc1nc(O)c2ncn(CCC(CO)CO)c2n1` [Penciclovir], for which the HSV-1 infection is 2.92% (active).

`CC(=O)OCC(CCn1cnc2cnc(N)nc21)COC(C)=O` [Famciclovir]: the HSV-1 infection was 102%. In the case of `CCC(=O)O[C@]1(C(=O)CCl)[C@@H](C)C[C@H]2[C@@H]3C[C@H](F)C4=CC(=O)C=C[C@]4(C)[C@@]3(F)[C@@H](O)C[C@@]21C` [Halobetasol Propionate], the HSV-1 infection was 60.2%. As to `CCc1ccc(Cc2ccc3c(c2)[C@]2(OC3)O[C@H](CO)[C@@H](O)[C@H](O)[C@H]2O)cc1` [Tofogliflozin(CSG 452)], the HSV-1 infection was 92.2%.

Regarding `CC[C@H](C)[C@H](N)C(=O)O` [isoleucine], the HSV-1 infection was 114%. With `Cc1c(C(=O)NN2CCCCC2)nn(-c2ccc(Cl)cc2Cl)c1-c1ccc(Cl)cc1` [Rimonabant] the figure was 94.5%. With `CC(C)c1nc(CN(C)C(=O)N[C@@H](CCN2CCOCC2)C(=O)N[C@H](CC[C@H](Cc2ccccc2)NC(=O)OCc2cncs2)Cc2ccccc2)cs1` [Cobicistat (GS-9350)] the figure was 86.4%; with `CCN(c1cc(-c2ccc(CN3CCOCC3)cc2)cc(C(=O)NCc2c(C)cc(C)[nH]c2=O)c1C)C1CCOCC1` [Tazemetostat (EPZ-6438)], 106%.

Take `Nc1cc(N2CCCCC2)nc(N)[n+]1OS(=O)(=O)[O-]` [Minoxidil sulphate]: the HSV-1 infection was 97.8%. With `N[C@@H](CCC(=O)O)C(=O)[O-].[Na+]` [L-Glutamic acid monosodium salt] the figure was 84.3%; with `Cc1ccc(C(C)C)c(O)c1` [Thymol], 95.3%; with `CCC(=O)O[C@@H]1CC(=O)O[C@H](C)C/C=C/C=C/[C@H](O)[C@H](C)C[C@H](CC=O)[C@H](O[C@@H]2O[C@H](C)[C@@H](O[C@H]3C[C@@](C)(O)[C@@H](OC(=O)CC)[C@H](C)O3)[C@H](N(C)C)[C@H]2O)[C@H]1OC` [Midecamycin], 96.5%. Under `CN(N=O)C(=O)NC1C(O)OC(CO)C(O)C1O` (centres undefined) [Streptozotocin (STZ)] stands 73.6%; under `O=C(O)CSc1nnc(Br)n1-c1ccc(C2CC2)c2ccccc12` [Lesinurad], 87.1%. Under `CCCCCOc1ccc(-c2cc(-c3ccc(C(=O)N[C@H]4C[C@@H](O)[C@@H](O)NC(=O)[C@@H]5[C@@H](O)[C@@H](C)CN5C(=O)[C@H]([C@H](O)CC(N)=O)NC(=O)[C@H]([C@H](O)[C@@H](O)c5ccc(O)c(OS(=O)(=O)O)c5)NC(=O)[C@@H]5C[C@@H](O)CN5C(=O)[C@H]([C@@H](C)O)NC4=O)cc3)no2)cc1` [Micafungin Sodium] stands 105%. Turning to `CCc1c(Cl)c(O)c(Cl)c(O)c1C(=O)O[C@H]1[C@H](O)[C@H](OC)[C@H](OC/C2=C\C=C\C[C@H](O)/C(C)=C/[C@H](CC)[C@@H](O[C@@H]3OC(C)(C)[C@@H](OC(=O)C(C)C)[C@H](O)[C@@H]3O)/C(C)=C/C(C)=C/C[C@@H]([C@@H](C)O)OC2=O)O[C@@H]1C` [Fidaxomicin], the HSV-1 infection is 126%. With `CC(=C(CCOC(=O)C(C)C)SSC(CCOC(=O)C(C)C)=C(C)N(C=O)Cc1cnc(C)nc1N)N(C=O)Cc1cnc(C)nc1N` (stereo in doubt) [Sulbutiamine] the figure was 92.2%. As to `C[N+](C)(C)CC(O)CC(=O)[O-]` (racemic) [DL-Carnitine HCl], the HSV-1 infection was 94.4%. Under `Nc1ccc(S(=O)(=O)Nc2cncc(Cl)n2)cc1` [Sulfalozine sodium] stands 105%.

As to `C=C[C@]1(C)C[C@@H](OC(=O)CS[C@@H]2C[C@H]3CC[C@@H](C2)N3C)[C@]2(C)[C@H](C)CC[C@]3(CCC(=O)[C@H]32)[C@@H](C)[C@@H]1O` [Retapamulin], the HSV-1 infection is 32.7%.

Take `COc1cccc(-c2c(C)n(Cc3c(F)cccc3C(F)(F)F)c(=O)n(C[C@H](NCCCC(=O)O)c3ccccc3)c2=O)c1F` [Elagolix Sodium]: the HSV-1 infection was 109%.

As for `OC(c1ccccc1)(c1ccccc1)C12CC[N+](CCOCc3ccccc3)(CC1)CC2` [Umeclidinium bromide], the HSV-1 infection is 100%. With `CC1CNc2c(cccc2S(=O)(=O)N[C@@H](CCCNC(=N)N)C(=O)N2CC[C@@H](C)C[C@@H]2C(=O)O)C1` (some centres undefined) [Argatroban Monohydrate] the figure was 97.4%; with `CC1CNc2c(cccc2S(=O)(=O)N[C@@H](CCCNC(=N)N)C(=O)N2CC[C@@H](C)C[C@@H]2C(=O)O)C1` (some centres undefined) [Argatroban], 99.1%.
